# Measured values reported in PubChem BioAssay (NCATS).
# “And” between values parts separate entries of the source, which are not always exact repeats. Identical values can stand only once. Unmarked numbers belong to inactive results. Records with an inconclusive call do not appear. Where a call stands in place of a potency, no number is given. The source made the active and inactive calls. The call rests on the fitted dose curve; in most records, active means well fitted curve in the direction sought with a large enough effect; inconclusive means small, poorly fitted or top-dose-only effect, or another doubt; inactive means no such curve, though single readings can be large; an effect the other way counts as inactive or inconclusive.
# Experiments:
# [1] = qHTS Assay for Identification of Small Molecule Agonists for Thrombopoietin (TPO) Signaling Pathway (AID 917)
# Summary of the method: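 Cell-based luciferase reporter screen. Mouse Ba/F3 line stably expressing human TPO receptor; IL-3 removed overnight before plating. Co-treatment with compound and EC50 TPO (26 pM), 24 hrs at 37 C, then luminescence.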
# [2] = molecular target: Muscarinic acetylcholine receptor M1 (Rattus norvegicus) (UniProt P08482); experiment: qHTS Assay for Antagonists of Acetylcholine Muscarinic M1 Receptor: Measurement of IP-One Response (AID 944); further: nearly all actives have a fitted effect of over 75% in size
# Sequence of Muscarinic acetylcholine receptor M1 (Rattus norvegicus) (P08482 whole entry, looked up): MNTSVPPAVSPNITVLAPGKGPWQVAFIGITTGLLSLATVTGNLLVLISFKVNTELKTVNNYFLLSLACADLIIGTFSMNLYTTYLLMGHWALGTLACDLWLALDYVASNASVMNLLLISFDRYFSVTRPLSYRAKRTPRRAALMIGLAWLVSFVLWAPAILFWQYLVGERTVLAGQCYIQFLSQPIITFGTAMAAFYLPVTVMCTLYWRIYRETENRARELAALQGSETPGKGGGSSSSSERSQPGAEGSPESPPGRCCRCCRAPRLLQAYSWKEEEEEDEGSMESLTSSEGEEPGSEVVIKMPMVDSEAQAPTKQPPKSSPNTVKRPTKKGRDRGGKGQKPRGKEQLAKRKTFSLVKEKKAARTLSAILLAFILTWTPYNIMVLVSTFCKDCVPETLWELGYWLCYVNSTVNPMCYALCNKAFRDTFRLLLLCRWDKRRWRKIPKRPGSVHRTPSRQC
# Summary of the method: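 Antagonist mode with rat M1 receptor transfected into CHO cells. Compound is added first for 10 min, carbachol at its EC80 follows for 30 min, and lysis reagents then allow TR-FRET detection of accumulated IP1.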
# [3] = molecular target: Pyruvate kinase (Leishmania mexicana) (UniProt Q27686); experiment: qHTS Validation Assay for Inhibitors of Leishmania Mexicana Pyruvate Kinase (AID 945)
# Sequence of Pyruvate kinase (Leishmania mexicana) (Q27686 2-499 E452W): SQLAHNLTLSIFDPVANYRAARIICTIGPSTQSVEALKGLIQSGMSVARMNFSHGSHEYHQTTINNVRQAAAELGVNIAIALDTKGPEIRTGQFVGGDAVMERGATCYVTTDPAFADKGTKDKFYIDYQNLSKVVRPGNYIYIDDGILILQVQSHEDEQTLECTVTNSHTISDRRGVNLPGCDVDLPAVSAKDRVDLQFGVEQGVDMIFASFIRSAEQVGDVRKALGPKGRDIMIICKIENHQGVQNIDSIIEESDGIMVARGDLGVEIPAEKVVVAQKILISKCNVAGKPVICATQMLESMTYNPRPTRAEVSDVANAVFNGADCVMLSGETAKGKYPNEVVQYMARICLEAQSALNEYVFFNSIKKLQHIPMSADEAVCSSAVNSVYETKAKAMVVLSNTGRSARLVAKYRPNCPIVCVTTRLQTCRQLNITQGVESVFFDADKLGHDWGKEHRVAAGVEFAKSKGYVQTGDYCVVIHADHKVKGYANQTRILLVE
# Summary of the method: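 Eight-point qHTS titrations in triplicate, data normalized to DMSO neutral control. Reaction: 0.2 nM LmPYK E451W mutant, 0.5 mM PEP, 0.1 mM ADP, 7 mM MgCl2, pH 7.2, one hour at room temperature; luminescent ATP detection.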
# [4] = molecular target: DNA repair nuclease/redox regulator APEX1 (Homo sapiens) (UniProt P27695); experiment: qHTS Validation Assay for Inhibitors of the Human Apurinic/apyrimidinic Endonuclease 1 (APE1) (AID 1705;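 further: TAMRA fluorescence gain over two minutes as APE1 cuts a quenched THF abasic duplex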)
# Summary of the method: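 qHTS, 1536-well. APE1 + cpd 15 min RT → 50 nM TAMRA/BHQ-2 THF-abasic dsDNA substrate → kinetic fluorescence, 3 reads/60 s; delta(read3−read1) = reaction progress. No-enzyme buffer = negative control.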
# [5] = Counterscreen for APE1 Inhibitors: Fluorescent Dye Displacement Validation Assay (AID 1707)
# Summary of the method: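 Signal: ThO fluorescence (ex 480 nm/em 540 nm) on binding 50 nM dsDNA; displacement by test compound reduces it. Conditions: 250 nM dye, 50 mM Tris-HCl pH7.5, 2 mM MgCl2, 50mM NaCl, 0.01% Tween-20.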
# [6] = qHTS for differential inhibitors of proliferation of Plasmodium falciparum line 3D7 (AID 1876);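 further: parasite growth measured after three days of culture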
# [7] = molecular target: Cytochrome P450 2D6 (Homo sapiens) (UniProt P10635); experiment: qHTS Assay for Inhibitors and Substrates of Cytochrome P450 2D6 (AID 891); further: nearly all actives have a fitted effect of over 60% in size; further: potency means the concentration at half of the fitted maximal effect
# Sequence of Cytochrome P450 2D6 (Homo sapiens) (P10635 whole entry, looked up): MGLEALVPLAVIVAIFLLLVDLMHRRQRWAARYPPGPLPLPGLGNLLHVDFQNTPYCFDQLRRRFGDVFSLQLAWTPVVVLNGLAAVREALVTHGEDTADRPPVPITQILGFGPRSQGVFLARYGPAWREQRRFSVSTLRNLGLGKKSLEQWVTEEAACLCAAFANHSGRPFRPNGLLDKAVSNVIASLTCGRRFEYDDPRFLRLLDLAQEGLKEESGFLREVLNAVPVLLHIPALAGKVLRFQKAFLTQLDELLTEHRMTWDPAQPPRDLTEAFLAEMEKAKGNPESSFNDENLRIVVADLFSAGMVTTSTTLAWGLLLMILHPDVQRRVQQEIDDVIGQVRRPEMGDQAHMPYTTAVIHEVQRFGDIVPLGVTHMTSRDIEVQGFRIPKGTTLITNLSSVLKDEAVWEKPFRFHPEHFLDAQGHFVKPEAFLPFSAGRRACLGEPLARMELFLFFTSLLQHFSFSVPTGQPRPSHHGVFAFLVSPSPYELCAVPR
# Summary of the method: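 Luminescent read-out of luciferin formed by 5 nM human CYP2D6 demethylating 30 uM Luciferin-ME EGE (Km level) over 60 min at room temperature after NADPH regeneration addition. Data normalized to full inhibition by 1.43 uM quinidine.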
# [8] = molecular target: Luciferin 4-monooxygenase (Photinus pyralis) (UniProt P08659); experiment: Biochemical firefly luciferase enzyme assay for NPC (AID 624030);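 further: purified P. pyralis luciferase at 10 nM with luciferin and ATP substrate; nearly all actives have a fitted effect of over 70% in size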
# Sequence of Luciferin 4-monooxygenase (Photinus pyralis) (P08659 whole entry, looked up): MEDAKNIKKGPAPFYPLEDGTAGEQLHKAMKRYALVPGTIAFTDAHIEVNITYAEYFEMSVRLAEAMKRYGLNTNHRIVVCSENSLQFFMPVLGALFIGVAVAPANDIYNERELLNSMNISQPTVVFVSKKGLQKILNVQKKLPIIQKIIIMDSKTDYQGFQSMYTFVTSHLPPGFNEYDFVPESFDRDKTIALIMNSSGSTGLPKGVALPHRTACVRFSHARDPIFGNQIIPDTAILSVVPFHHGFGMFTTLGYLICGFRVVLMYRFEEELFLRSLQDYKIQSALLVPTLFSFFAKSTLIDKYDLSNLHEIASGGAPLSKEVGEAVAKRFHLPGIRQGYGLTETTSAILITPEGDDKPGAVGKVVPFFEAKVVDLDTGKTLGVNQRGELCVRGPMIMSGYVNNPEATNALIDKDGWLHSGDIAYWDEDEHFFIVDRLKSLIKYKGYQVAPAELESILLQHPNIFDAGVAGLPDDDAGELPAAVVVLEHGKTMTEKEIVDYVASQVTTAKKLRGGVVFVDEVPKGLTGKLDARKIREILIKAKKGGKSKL
# Summary of the method: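 Direct inhibition of firefly luciferase enzyme (10 nM final, 50 mM Tris Acetate) assessed by luminescence within 5 minutes. Percent activity scaled between DMSO and PTC124 positive control, with concentration-effect curves classified by fit quality and response.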
# [9] = qHTS profiling for inhibitors of Plasmodium falciparum proliferation (AID 504749); further: nearly all actives have a fitted effect of over 60% in size; details: P. falciparum in erythrocytes, SYBR Green DNA, 72 h, at 28.7 µM (top of the series)
# Summary of the method: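 SYBR Green fluorescence of parasite DNA, read after lysis and overnight dark incubation, measured growth over 72 h in erythrocyte culture at 0.3% parasitemia and 2.5% hematocrit. Data normalised to DMSO and 0.29 uM artemisinin, with plate-drift correction.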
# [10] = molecular target: Alpha-galactosidase A (Homo sapiens) (UniProt P06280); experiment: Counterscreen for Glucocerebrosidase Inhibitors: qHTS Assay for Human alpha-Galactosidase at pH 4.5 (AID 992)
# Sequence of Alpha-galactosidase A (Homo sapiens) (P06280 whole entry, looked up): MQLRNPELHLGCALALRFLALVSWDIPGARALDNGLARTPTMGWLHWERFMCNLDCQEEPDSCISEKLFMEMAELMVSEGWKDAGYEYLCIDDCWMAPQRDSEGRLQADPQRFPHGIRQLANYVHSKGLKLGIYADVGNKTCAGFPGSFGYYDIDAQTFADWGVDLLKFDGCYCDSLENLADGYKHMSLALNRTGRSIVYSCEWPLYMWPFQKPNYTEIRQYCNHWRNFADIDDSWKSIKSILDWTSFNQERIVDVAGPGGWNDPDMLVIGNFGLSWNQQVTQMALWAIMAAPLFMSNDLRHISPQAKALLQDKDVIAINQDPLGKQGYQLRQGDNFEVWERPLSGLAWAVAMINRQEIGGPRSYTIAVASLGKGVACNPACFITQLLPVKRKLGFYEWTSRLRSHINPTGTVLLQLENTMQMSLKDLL
# Summary of the method: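 Citrate buffer pH 4.5, Tween-20 0.005%. Enzyme 2 nM, substrate 80 uM, 20 min RT. Stop pH 10. Fluorescence Ex 365/Em 440. AC50 by Hill fit.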
# [11] = molecular target: Glutathione peroxidase 1 (Homo sapiens) (UniProt P07203); experiment: Primary qHTS Assay for Inhibitors of Recombinant Selenoprotein Glutathione Peroxidase 1 (GPX1) (AID 1845191); further: nearly all actives have a fitted effect of over 65% in size
# Sequence of Glutathione peroxidase 1 (Homo sapiens) (P07203 whole entry, looked up): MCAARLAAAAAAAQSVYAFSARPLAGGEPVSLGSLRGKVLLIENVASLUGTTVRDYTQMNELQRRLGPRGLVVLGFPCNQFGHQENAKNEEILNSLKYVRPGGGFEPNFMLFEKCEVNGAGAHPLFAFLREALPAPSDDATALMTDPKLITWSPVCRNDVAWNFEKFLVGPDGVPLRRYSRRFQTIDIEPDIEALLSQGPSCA
# Summary of the method: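 NADPH consumption tracked by fluorescence at 340/450 nm between t=0 and t=15 min, room temperature. Final mix: 10 nM GPX1, 100 nM glutathione reductase, 1 mM GSH, 0.5 mM NADPH, 0.5 mM cumene hydroperoxide, 0.01% BSA; 30 min compound–enzyme preincubation.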
# [12] = molecular target: Phospholipid hydroperoxide glutathione peroxidase GPX4 (Homo sapiens) (UniProt P36969); experiment: Primary qHTS Assay for Inhibitors of Recombinant Selenoprotein Glutathione Peroxidase 4 (GPX4) (AID 1845192); details: outcome: dose series up to 50 µM unless noted; further: nearly all actives have a fitted effect of over 65% in size
# Sequence of Phospholipid hydroperoxide glutathione peroxidase GPX4 (Homo sapiens) (P36969 whole entry, looked up): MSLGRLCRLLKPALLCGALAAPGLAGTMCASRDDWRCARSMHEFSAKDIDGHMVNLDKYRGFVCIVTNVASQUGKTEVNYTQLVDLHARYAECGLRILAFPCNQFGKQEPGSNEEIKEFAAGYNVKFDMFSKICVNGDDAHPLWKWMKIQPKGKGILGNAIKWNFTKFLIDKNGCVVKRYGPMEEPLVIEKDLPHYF
# Summary of the method: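 NADPH consumption followed by fluorescence at 340/450 nm, t=0 and after 15 min at room temperature. Reaction started with cumene hydroperoxide (0.5 mM final) after 30 min compound–GPX4 preincubation; final 200 nM GPX4, 100 nM GR, 1 mM GSH, 0.5 mM NADPH.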
# [13] = molecular target: Rap guanine nucleotide exchange factor 3 (Homo sapiens) (UniProt O95398); experiment: Confirmatory qHTS for antagonist of cAMP-regulated guanine nucleotide exchange factor 3 (EPAC1) (AID 1645880); further: nearly all actives have a fitted effect of over 55% in size
# Sequence of Rap guanine nucleotide exchange factor 3 (Homo sapiens) (O95398 whole entry, looked up): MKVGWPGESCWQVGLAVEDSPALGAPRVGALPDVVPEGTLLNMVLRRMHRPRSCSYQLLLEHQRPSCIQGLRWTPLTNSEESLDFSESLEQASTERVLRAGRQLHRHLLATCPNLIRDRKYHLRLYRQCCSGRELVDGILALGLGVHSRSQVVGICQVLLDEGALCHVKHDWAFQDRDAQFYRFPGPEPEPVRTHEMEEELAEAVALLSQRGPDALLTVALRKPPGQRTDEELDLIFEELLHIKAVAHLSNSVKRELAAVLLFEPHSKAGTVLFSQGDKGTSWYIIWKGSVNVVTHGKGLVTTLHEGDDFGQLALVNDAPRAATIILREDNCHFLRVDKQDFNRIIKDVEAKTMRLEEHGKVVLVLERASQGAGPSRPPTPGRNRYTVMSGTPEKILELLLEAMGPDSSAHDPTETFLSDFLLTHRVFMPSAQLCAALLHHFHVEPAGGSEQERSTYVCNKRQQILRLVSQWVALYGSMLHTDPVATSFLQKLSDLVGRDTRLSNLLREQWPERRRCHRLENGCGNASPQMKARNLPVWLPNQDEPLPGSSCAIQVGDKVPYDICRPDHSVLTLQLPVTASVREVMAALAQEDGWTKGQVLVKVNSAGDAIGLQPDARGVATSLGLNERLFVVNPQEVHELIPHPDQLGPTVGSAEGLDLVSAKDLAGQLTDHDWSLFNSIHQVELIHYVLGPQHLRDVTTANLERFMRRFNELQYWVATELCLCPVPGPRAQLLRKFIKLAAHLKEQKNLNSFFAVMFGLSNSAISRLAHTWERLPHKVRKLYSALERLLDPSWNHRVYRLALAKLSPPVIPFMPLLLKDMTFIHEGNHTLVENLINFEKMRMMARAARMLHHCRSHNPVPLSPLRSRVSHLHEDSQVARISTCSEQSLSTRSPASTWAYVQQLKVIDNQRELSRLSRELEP
# Summary of the method: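 Released BODIPY-GDP fluoresces less than Rap1-bound BODIPY-GDP; the signal is followed at 480/540 nm at 5-min intervals over 30 min, after 5 min at room temperature. Reactions contain 100 nM EPAC1, 250 nM RAP1B-BODIPY-GDP and 50 uM GDP; results are normalized to ATA and DMSO.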
# [14] = molecular target: Rap guanine nucleotide exchange factor 3 (Homo sapiens) (UniProt O95398); experiment: Confirmatory qHTS for agonist of cAMP-regulated guanine nucleotide exchange factor 3 (EPAC1) (AID 1645881);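 further: EPAC1 catalysed release of BODIPY-GDP from Rap1B seen as fluorescence loss; nearly all actives have a fitted effect of over 75% in size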
# [15] = molecular target: Rap guanine nucleotide exchange factor 4 (Homo sapiens) (UniProt Q8WZA2); experiment: Confirmatory qHTS for agonist of cAMP-regulated guanine nucleotide exchange factor 4 (EPAC2) (AID 1645884);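 further: nucleotide exchange releases bodipy-GDP from Rap1 and this lowers its fluorescence; nearly all actives have a fitted effect of over 65% in size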
# Sequence of Rap guanine nucleotide exchange factor 4 (Homo sapiens) (Q8WZA2 whole entry, looked up, the tested form may be a part): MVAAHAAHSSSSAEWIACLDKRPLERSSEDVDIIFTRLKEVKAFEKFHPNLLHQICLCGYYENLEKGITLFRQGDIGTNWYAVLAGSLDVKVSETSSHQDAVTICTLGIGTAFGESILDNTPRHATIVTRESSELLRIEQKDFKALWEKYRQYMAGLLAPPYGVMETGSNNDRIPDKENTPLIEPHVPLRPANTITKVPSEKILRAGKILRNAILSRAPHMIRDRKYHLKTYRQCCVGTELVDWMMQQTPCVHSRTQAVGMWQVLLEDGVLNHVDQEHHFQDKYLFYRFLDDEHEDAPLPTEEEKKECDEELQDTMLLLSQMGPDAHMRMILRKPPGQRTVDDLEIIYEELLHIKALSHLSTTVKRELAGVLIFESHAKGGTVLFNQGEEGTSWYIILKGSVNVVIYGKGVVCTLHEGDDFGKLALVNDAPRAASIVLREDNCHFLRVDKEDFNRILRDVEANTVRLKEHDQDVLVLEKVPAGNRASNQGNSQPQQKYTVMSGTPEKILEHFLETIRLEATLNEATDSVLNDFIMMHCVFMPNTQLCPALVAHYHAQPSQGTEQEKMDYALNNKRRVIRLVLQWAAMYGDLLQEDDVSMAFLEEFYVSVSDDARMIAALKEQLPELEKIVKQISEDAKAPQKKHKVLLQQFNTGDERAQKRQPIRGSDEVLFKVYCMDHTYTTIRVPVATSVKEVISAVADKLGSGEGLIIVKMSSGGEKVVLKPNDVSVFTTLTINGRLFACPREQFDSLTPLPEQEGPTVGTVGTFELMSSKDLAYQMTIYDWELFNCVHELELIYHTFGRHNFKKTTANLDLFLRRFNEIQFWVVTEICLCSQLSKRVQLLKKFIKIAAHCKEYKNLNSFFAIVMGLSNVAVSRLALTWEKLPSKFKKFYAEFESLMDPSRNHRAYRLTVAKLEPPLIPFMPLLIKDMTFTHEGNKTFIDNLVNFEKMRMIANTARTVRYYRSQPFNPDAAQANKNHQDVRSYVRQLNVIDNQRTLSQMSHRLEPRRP
# [16] = Confirmation and Secondary Assay for Modulators of Hemoglobin Beta Chain Splicing at IVS2 654 locus (AID 910);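 further: HeLa cells stably carrying EGFP split by mutant beta-globin IVS2-654 intron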
# Summary of the method: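 Readout: per-well total peak green fluorescence (488 nm ex, 500–520 nm em) from objects 5–250 µm, reflecting correct splicing of an EGFP-654 reporter. Compounds were applied for 2 days at 37 °C to overnight-plated HeLa EGFP-654 cells; controls were DMSO and 500 nM IVS2-654 PNA.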
# [17] = Confirmation and Secondary Assay for Modulators of Hemoglobin Beta Chain Splicing at IVS2 705 locus (AID 930);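 further: HeLa cells stably expressing the EGFP-705 splicing reporter; GFP fluorescence per well restored by corrected splicing of the IVS2-705 intron in EGFP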
# Summary of the method: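 HeLa cells stably carrying EGFP interrupted by mutant beta-globin intron 2 (IVS2-705) treated 2 days at 37C with compound; 500 nM antisense PNA as control. Correct splicing read as total peak GFP intensity per well by laser-scanning cytometry.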
# [18] = molecular target: Rap guanine nucleotide exchange factor 4 (Homo sapiens) (UniProt Q8WZA2); experiment: Confirmatory qHTS for antagonist of cAMP-regulated guanine nucleotide exchange factor 4 (EPAC2) (AID 1645885); further: nearly all actives have a fitted effect of over 25% in size
# [19] = Primary qHTS for inhibitors of nuclear receptor binding SET domain protein 2 (NSD2) in an isogenic RCH-ACV NSD2 p.E1099K mutant (9B) (AID 1645876); further: nearly all actives have a fitted effect of over 70% in size; further: potency means the concentration at half of the fitted maximal effect
# [20] = Primary qHTS for inhibitors of nuclear receptor binding SET domain protein 2 (NSD2) in an RCH-ACV wild type WT cells (2C) (AID 1645877); further: nearly all actives have a fitted effect of over 70% in size; further: potency means the concentration at half of the fitted maximal effect
smiles,measurement,setting,value
COc1ccccc1NC(=O)Nc1nc(-c2cccnc2)nc2ccccc12,Potency,[1],inactive
same,Potency,[2],inactive
same,Potency,[3],inactive
same,Potency,[4],inactive
same,Potency,[5],inactive
same,Potency,[6],inactive
COc1cc(N)c(Cl)cc1C(=O)OCCCN1CCCCC1,Potency,[7],0.126 µM (active)
COC(=O)[C@@H]1[C@@H]2C[C@H]3c4[nH]c5ccccc5c4CCN3C[C@@H]2CC[C@@H]1O,Potency,[8],inactive
same,"activity, negative = inhibition",[9]; parasite line A,13.9%
same,"activity, negative = inhibition",[9]; parasite line B,-2.77%
N[C@@H]1CCN(O)C1=O,Potency,[1],inactive
same,Potency,[2],inactive
O=C(O)[C@H]1CN(CCCP(=O)(O)O)CCN1,Potency,[7],inactive
same,Potency,[1],inactive
same,Potency,[3],inactive
same,outcome,[10],inactive
CC(C)(C)NC[C@H](O)COc1cccc2[nH]c(=O)[nH]c12,Potency,[1],inactive
same,Potency,[2],inactive
same,outcome,[10],inactive
N[C@H](Cc1cnc[nH]1)C(=O)O,Potency,[11],inactive
same,Potency,[12],inactive
CCC(=O)N[C@@H]1Cc2ccccc2[C@@H](c2ccccc2)C1,Potency,[13],inactive
same,outcome,[14],inactive
same,outcome,[15],inactive
N[C@]1(C(=O)O)CCc2cc(C(=O)O)ccc21,Potency,[1],inactive
same,Potency,[2],inactive
same,Potency,[3],inactive
same,outcome,[10],inactive
CCN(CC)CCOC(=O)C1(c2ccc([N+](=O)[O-])cc2)CCCC1,Potency,[7],3.98 µM (active) and 5.01 µM (active)
CCCN=C(N)NCCC[C@H](N)C(=O)O,Potency,[7],7.94 µM (active)
O=C(O)c1c2ccccc2cc2ccccc12,outcome,[16],inactive
same,outcome,[17],inactive
N[C@H](C(=O)O)[C@@H]1C[C@@H]1C(=O)O,Potency,[1],inactive
same,Potency,[2],inactive
same,Potency,[3],inactive
CC(C)(C)c1ccc(S(=O)(=O)/C=C\C#N)cc1,outcome,[10],inactive
N[C@H](C(=O)O)C1[C@H](C(=O)O)[C@H]1C(=O)O (some centres undefined),Potency,[7],7.94 µM (active)
CC[C@H](C)N(C)C(=O)c1cc2ccccc2c(-c2ccccc2Cl)n1,Potency,[1],inactive
same,Potency,[13],inactive
same,outcome,[14],inactive
same,outcome,[15],inactive
NC(C(=O)O)c1cc(O)c(Cl)c(O)c1 (centres undefined),Potency,[13],inactive
same,outcome,[14],inactive
same,outcome,[15],inactive
same,Potency,[18],inactive
CCN(CC)CC1CCN(c2ncc3ncnc(Nc4ccc(F)c(Cl)c4)c3n2)CC1,Potency,[19],9.2 µM (active)
same,Potency,[20],16.4 µM (active)
same,Potency,[11],inactive
Nc1[nH]nc2nc3ccccc3nc12,Potency,[19],inactive
same,Potency,[20],inactive
same,Potency,[11],inactive
CC(C)(C)n1nc(-c2ccc(Cl)cc2)c2c(N)ncnc21,Potency,[19],8.2 µM (active)
same,Potency,[20],16.4 µM (active)
same,Potency,[11],inactive
Cc1ccc(-c2nn(C(C)(C)C)c3ncnc(N)c23)cc1,Potency,[19],7.31 µM (active)
same,Potency,[20],11.6 µM (active)
same,Potency,[11],inactive
COc1ccc2[nH]c(-c3ccccc3)c(CCNC(C)=O)c2c1,Potency,[13],inactive
same,outcome,[14],inactive
same,outcome,[15],inactive
same,Potency,[18],inactive
Cc1sc(N)c(C(=O)c2cccc(C(F)(F)F)c2)c1C,Potency,[13],inactive
same,outcome,[14],inactive
same,outcome,[15],inactive
CC(C)=CCC/C(C)=C/CC/C(C)=C/CC/C(C)=C/CO,outcome,[16],inactive
same,outcome,[17],inactive
COc1cc(CNC(=O)CCCC/C=C\C(C)C)ccc1O,Potency,[13],inactive
same,outcome,[14],inactive
same,outcome,[15],inactive
